Experimental findings from PubChem BioAssay AID651812 (National Center for Advancing Translational Sciences (NCATS), 2012) are described below.

In all, about 2,100 compounds went through this assay and about 650 (31%) were called active. Not shown: some 16% with an inconclusive outcome. This is one part of the list. Unmarked numbers belong to inactive results. The call rests on the fitted dose curve; in most records, active means well fitted inhibition curve with a large enough effect; inconclusive means small, poorly fitted or top-dose-only effect; inactive means flat fitted curve, though single readings scatter.
Potency means the concentration at half of the fitted maximal effect.

The nature of the experiment: qHTS for inhibitors of Vif-A3G interactions: Cherry picks. Further: nearly all actives have a fitted effect of over 80% in size. On activity, negative = fluorescence increase: % of control where 0% means no effect. The following applies: HeLa A3G-eYFP + Vif (tagged APOBEC3G with the HIV-1 protein that degrades it), 24 h; Potency: eYFP fluorescence increase; series mostly up to 36.9 µM; activity, negative = fluorescence increase: at the top concentration. In short, it runs like this: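 HeLa cells stably expressing A3G-eYFP and Vif, cultured overnight then exposed to compounds at several concentrations for 24 hours at 37 C, 5% CO2; cellular yellow fluorescence (488 nm ex, 500-530 nm em) imaged on Acumen, MG132 positive control.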
Turning to `COc1cc2ccccc2cc1C(=O)N/N=C/c1cccnc1`, the “activity, negative = fluorescence increase” value is -15.3%.
Still for that read-out and setting: as for `CCn1ncc(/C=N\NC(=O)c2csc3ccccc23)c1C`, the figure is -10.5%; as for `COc1ccc(-c2n[nH]c3c2CN(C(=O)c2ccc(OC)c(OC)c2)CC3)cc1`, 1.56%; as for `CC(=O)Nc1ccc(S(=O)(=O)Nc2nc3ccccc3nc2Nc2ccc(N)cc2)cc1`, -7.33% [at 46.1 µM].
On the same count and under the same terms, under `FC(F)(F)c1ccccc1NC(=S)NN=C1CCCCCC1` stands -18% [at 46.1 µM].
Consider `CCN(CC)CCCNc1ccc2ncn3c4ccc(O)cc4c(=O)c1c23`, for which the Potency is 18.4 µM (active).
Still for that read-out and setting: as for `CCCN(CCC)c1ccc(/C=C/c2ccnc3ccccc23)cc1`, the figure is 20.6 µM (active).
On to `COc1cc(CNCCSc2nnnn2C)ccc1OCc1c(F)cccc1Cl`, for which the “activity, negative = fluorescence increase” value is -0.389% [at 46.1 µM].
Same read-out and setting: under `N#CC1=C(N)C(C#N)(C#N)[C@H](c2ccoc2)[C@H]2CN(Cc3ccccc3)CC=C12` stands -15.3%; under `COc1ccccc1N=C(C)C1=C(O)CC(c2ccccc2)CC1=O` (configuration not stated), -7.64%.
For the compound `CC(C)n1cc(/C=C2\NC(=O)N(c3cccc(Cl)c3)C2=O)c2ccccc21`, the “activity, negative = fluorescence increase” value is -21.4%.
Take `CN(C)c1ccc(/C=C/c2nc3ccccc3c(=O)n2CCO)cc1`: the Potency is 18.4 µM (active).
For the compound `CCc1ccc(C(=O)NC(=S)Nc2ccc(N3CCOCC3)cc2)cc1`, the “activity, negative = fluorescence increase” value is 2.8% [at 46.1 µM].
Still for that read-out and setting: as for `COc1nc(-c2ccccc2)cc(-c2ccc3c(c2)OCO3)c1C#N`, the figure is -8.86%.
On to `CCOC(=O)Nc1ccc2nc(-c3cscn3)[nH]c2c1`, for which the “activity, negative = fluorescence increase” value was -7.25%.
Consider `O=C(NC12CC3CC(CC(C3)C1)C2)c1ccc([N+](=O)[O-])o1`, for which the “activity, negative = fluorescence increase” value is -1.29%.
On the same count and under the same terms, as for `C=C(C)CNC(=S)NNC(=O)c1ccco1`, the figure is -0.874%; as for `Fc1ccc(COc2ccc3ccccc3c2CNc2nn[nH]n2)cc1`, -6.32%; as for `Cc1cc2nc(-c3ccc(SCC(=O)Nc4ccc(S(=O)(=O)N5CCCC5)cc4)nc3)[nH]c2cc1C`, -11% [at 46.1 µM].
Still for that read-out and setting: under `O=C(Nc1nc2ccc(S(=O)(=O)N3CCCC3)cc2s1)C1CCCCC1` stands -0.031%.
As to `N#C/C(=C\c1ccc(-c2ccc(C(=O)O)cc2)o1)c1nc2ccccc2[nH]1`, the Potency is 4.61 µM (active).
Take `N#CC(C(=S)Nc1ccccc1)c1nc2ccccc2[nH]1` (configuration not stated): the “activity, negative = fluorescence increase” value was -46.8% [at 46.1 µM].
In the case of `C[n+]1cc(C(=O)N2CCCCC2)ccc1/C=C/c1c[nH]c2ccccc12`, the Potency is 14 µM (active).
In the case of `CC(=O)c1sc2nc(-c3cccs3)cc(C(F)(F)F)c2c1N`, the Potency is 7.31 µM (active).
Turning to `FC(F)(Cl)c1nnc2ccc(Cl)nn12`, the “activity, negative = fluorescence increase” value is -7.87%.
For `O=C(c1cc(-c2ccncc2)nc2ccccc12)N1CCN(c2ccccn2)CC1`, the “activity, negative = fluorescence increase” value is -7.38%.
On the same count and under the same terms, under `Cc1ccc(/C=N/NC(=O)c2ccc3ccccc3c2)s1` stands -17.8%.
Still for that read-out and setting: as for `Cc1cc(OCC(=O)Nc2nnc(C3CC3)s2)ccc1Cl`, the figure is 1.84%.
Consider `CC(=O)N1CCc2nc3sc(C(=O)c4ccc(F)cc4)c(N)c3c(C(F)(F)F)c2C1`, for which the Potency was 18.4 µM (active).
As for `Cc1cc(N2CCCC2)ccc1/C=C1\NC(=S)N(C)C1=O`, the Potency was 3.66 µM (active).
On the same count and under the same terms, as for `O=C(NCCc1ccccc1Cl)c1ccc(Cn2c(=O)c3cccn3c3cccnc32)cc1`, the figure is 18.4 µM (active).
`CCOC(=O)c1c(-c2ccc(OC)cc2)csc1/N=C/C1=C(O)CCCC1=O`: the “activity, negative = fluorescence increase” value was -5.4% [at 46.1 µM].
Same read-out and setting: as for `NC(=S)N/N=C/c1ccccc1OC(=O)/C=C/c1ccccc1`, the figure is 1.01% [at 46.1 µM].
As to `COc1cc(/C=C2/SC(=S)N(CC3CCCO3)C2=O)ccc1O` (configuration not stated), the Potency was 18.4 µM (active).
For the compound `Cc1c(C)n(Cc2ccccc2)c2ccc(C(=O)NCc3ccco3)cc12`, the “activity, negative = fluorescence increase” value is -7.76% [at 46.1 µM].
On the same count and under the same terms, as for `CCN(CC)c1nc2cc(OC)ccc2cc1C#N`, the figure is 6.08% [at 46.1 µM].
As for `COc1cc(N2CCCC2)c(OC)cc1/C=C(/C#N)c1ccc(F)cc1`, the Potency was 18.4 µM (active).
Take `COc1ccccc1NC(=O)c1oc2ccccc2c1NC(=O)c1cccc(OC)c1OC`: the “activity, negative = fluorescence increase” value was -11.2% [at 46.1 µM].
The same measure, in the same setting: under `CC1CCN(C(=O)C(C)Sc2nc(-c3ccccc3)cc(C(F)(F)F)n2)CC1` (configuration not stated) stands -0.49% [at 46.1 µM].
In the case of `C/C(=N\NC(=S)NCc1ccccc1)c1cccs1`, the “activity, negative = fluorescence increase” value was -8.35% [at 46.1 µM].
On to `COc1cc(N(C)C)c(OC)cc1/C=C/c1ccnc2ccccc12`, for which the Potency was 20.6 µM (active).
For the compound `Cc1ccc(-c2nc3sc(C#N)c(N)n3c(=O)c2C#N)cc1`, the Potency is 18.4 µM (active).
With `Cc1c(C(=O)Nc2ccc(C(C)C)cc2)sc2nc3n(c(=O)c12)CCC3`, the “activity, negative = fluorescence increase” value was -1.38% [at 46.1 µM].
In the case of `COc1ccc(C(=O)Nc2cccc(/C=C/c3nc4ccccc4c(=O)[nH]3)c2)cc1`, the “activity, negative = fluorescence increase” value was -4.28%.
Same read-out and setting: under `COc1ccc(COc2cc(-c3cccc(OC)c3)nc3ccc(NC(=O)C(C)C)cc23)cc1` stands -2.87%; under `Cc1cccc(C(=O)NC(=S)N2CCc3ccccc3C2)c1`, 13.5% [at 46.1 µM].
On the same count and under the same terms, under `COC(=O)c1ccccc1NC(=O)C1CC(=O)N(c2ccc(OC)cc2)C1` (configuration not stated) stands -1.16%; under `CCOC(=O)c1[nH]c(C)c(C(=O)Nc2cc(OC)ccc2OC)c1C`, -9.64%.
As for `CC(C)(C)NC(=S)N/N=C\c1ccc(-c2ccc([N+](=O)[O-])cc2)o1`, the Potency was 20.6 µM (active).
The same measure, in the same setting: under `COc1cc(OC)c(OC)cc1/C=C1\Oc2cc(OCC(=O)N3Cc4ccccc4C[C@H]3C(=O)O)ccc2C1=O` stands 4.11 µM (active); under `O=c1[nH]c(/C=C/c2cccc3ccccc23)nc2ccccc12`, 18.4 µM (active).
For `Cc1ccccc1OCCc1c(C)[nH]c(=S)[nH]c1=O`, the “activity, negative = fluorescence increase” value was -13.9%.
